# Screens: PubChem BioAssay, several laboratories
# Shown are actives, neighbours in structure and some others; about 4.1% of the full set was active somewhere.
# Beta cell apopt: beta cell apoptosis inhibition | AID 435005 | protection from apoptosis, % (concentration not given with the values) | hit rate 0.8% among 300,000 | INS-1E cytokine-induced death, ATP luminescence, 48 h; percent of positive-control rescue, neutral wells zero;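 active = Every replicate reaches about 75%, or at least half do and their mean reaches it too, limit read from the data; inconclusive = At least half of replicates reach the limit but their mean does not; inactive = Under half of replicates reach the limit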;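 note: 0% = cytokine-treated negative control wells and 100% = positive control rescue; higher means more ATP so stronger rescue from cytokine killing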
# Mdm2-MdmX inh: human Mdm2/MdmX binding inhibition | inhibition, % at 8 µM | hit rate 3% among 330,000 | SaOS-2 split-luciferase Mdm2/MdmX complementation, luminescence;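 active = inhibition of at least 50% at 8 µM in the primary screen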
# Target sequence (O15151 whole entry, looked up): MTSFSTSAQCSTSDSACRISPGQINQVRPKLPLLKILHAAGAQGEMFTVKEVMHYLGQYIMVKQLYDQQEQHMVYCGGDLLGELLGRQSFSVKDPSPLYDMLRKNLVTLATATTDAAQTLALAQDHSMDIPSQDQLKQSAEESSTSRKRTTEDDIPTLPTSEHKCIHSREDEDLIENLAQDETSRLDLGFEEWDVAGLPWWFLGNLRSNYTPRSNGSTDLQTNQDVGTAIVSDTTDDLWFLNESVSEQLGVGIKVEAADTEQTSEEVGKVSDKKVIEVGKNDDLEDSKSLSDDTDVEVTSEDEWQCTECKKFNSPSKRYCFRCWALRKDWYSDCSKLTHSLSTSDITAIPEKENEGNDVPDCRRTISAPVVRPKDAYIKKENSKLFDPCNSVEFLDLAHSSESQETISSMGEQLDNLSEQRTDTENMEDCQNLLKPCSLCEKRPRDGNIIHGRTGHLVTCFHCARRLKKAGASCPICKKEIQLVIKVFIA
# Target sequence (Q00987 whole entry, looked up): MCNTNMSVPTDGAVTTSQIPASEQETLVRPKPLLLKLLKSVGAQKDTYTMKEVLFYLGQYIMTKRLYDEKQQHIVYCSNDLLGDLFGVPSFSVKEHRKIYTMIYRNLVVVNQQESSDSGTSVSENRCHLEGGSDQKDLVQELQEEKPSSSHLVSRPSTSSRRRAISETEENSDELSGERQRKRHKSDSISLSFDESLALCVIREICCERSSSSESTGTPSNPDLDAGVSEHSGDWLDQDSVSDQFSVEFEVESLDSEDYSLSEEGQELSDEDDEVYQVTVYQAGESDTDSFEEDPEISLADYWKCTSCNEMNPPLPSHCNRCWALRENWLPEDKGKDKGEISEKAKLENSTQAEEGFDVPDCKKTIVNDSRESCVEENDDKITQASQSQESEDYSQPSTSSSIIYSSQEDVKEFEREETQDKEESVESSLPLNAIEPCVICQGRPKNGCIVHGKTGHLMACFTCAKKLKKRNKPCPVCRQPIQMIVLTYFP
# Bfl-1 A1 inh: inhibitors of the anti-apoptotic protein A1, read as caspase activation; MEF A1-2A-BIM cells, Caspase-Glo 3/7 luminescence, 3 h; percent of clofoctol response, vehicle zero; caspase activation, % (test concentration not listed); hit rate 0.066% among 330,000; AID 2462;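 active = over half of replicate activation scores above 10%, or exactly half above 10 with the replicate mean above 10; inconclusive = replicate mean below 10 yet half the replicates above 10; inactive = over half of replicates below 10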
# CSC inhib: cancer stem cell inhibition; cancer stem cell-like cells viability, luminescence; inhibition, % at 7.5 µM; hit rate 1.1% among 300,000; in the data active = inhibition above about 75%; inconclusive = no clear call, values can overlap the other calls; tested in HMLE shEcad cells
# aSyn UTR inh: 5' untranslated region of α-synuclein, MLPCN primary screen; AID 1813; hit rate 0.82% among 300,000; alpha-synuclein 5'UTR reporter, inhibitor activity; inhibition, % (tested at 7.5 µM); in the data active = inhibition above about 60%; inconclusive = no clear call, values can overlap the other calls;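 note: H4 neuroglioblastoma cells stably carrying SNCA 5'UTR luciferase fusion; 0% = DMSO wells and 100% = positive control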
# * hit, by the source's call; ? = inconclusive; / = no result shown.
SMILES,Beta cell apopt,Mdm2-MdmX inh,Bfl-1 A1 inh,CSC inhib,aSyn UTR inh
CN(C)S(=O)(=O)c1cccc(CSCc2cccc(S(=O)(=O)N(C)C)c2)c1,108*,2,0,9,27
COc1ccc(OCC(O)CN2CCNCC2)cc1 (stereo not drawn),-9,14,0,-18,16
CCN(CC(=O)Nc1c(F)cccc1F)C(=O)c1ccc(S(=O)(=O)N2CCCC2)cc1,-9,21,1,5,-2
CCN(CC)S(=O)(=O)c1ccc(N2CCN(c3ccccc3OC)CC2)c(N)c1,126*,8,0,10,-32
CCCCCNC(=O)Cc1ccc(S(=O)(=O)N2CCOCC2)s1,-2,22,-1,-13,-6
CCCCCCCCCCCCN1[C@@H](CC(C)=O)c2cc(F)ccc2S1(=O)=O,6,12,1,80*,-2
Cc1cc(C)c(Nc2cc(S(=O)(=O)O)c(N)c3c2C(=O)c2ccccc2C3=O)c(C)c1,16,/,-1,94*,/
CCCCCCCCCc1nc2sc3c(c2c(=O)n1NC(=O)c1ccccc1[N+](=O)[O-])CC(C)(C)OC3,4,-7,0,107*,11
Cc1[nH]c(=O)[nH]c(=O)c1S(=O)(=O)Nc1cccc([N+](=O)[O-])c1C,-7,11,0,-8,-4
Cc1noc(C)c1C(=O)NCCc1c(C)[nH]c2ccccc12,-8,-17,0,-11,-7
Cc1nc2ccccn2c1-c1csc(NCc2ccco2)n1,/,21,-1,-15,-20
COc1ccc(N(C(=O)c2ccncc2)S(=O)(=O)c2ccccc2)cc1,-8,18,0,-7,-15
c1ccc2c(c1)CSc1ccccc1N2,/,13,-1,-8,104*
O=C(N/N=C/c1cccs1)c1n[nH]c2c1CCC2,10,11,-7,59,68*
COc1cccc(Cn2c(NCc3ccco3)nc3c2c(=O)n(C)c(=O)n3C)c1,95*,12,0,0,-17
O=C(N/N=C/c1ccco1)c1cc(-c2cccc(Br)c2)nc2ccccc12,17,22,3,31,-7
COc1cccc(/C=N/NC(=O)c2cc3cc([N+](=O)[O-])ccc3s2)c1O,82*,/,?,106*,107*
CCc1ccc(-n2c(C)cc(/C=N/NC(=O)c3ccncc3)c2C)cc1,106*,5,1,0,21
COCC(C)NC(=O)c1nn(Cc2ccccc2)c(=O)c2ccccc12 (stereo not drawn),-2,19,0,-7,-9
COc1ccc2c(c1)cc(C(=O)N[C@@H](CCSC)C(=O)N1CCC[C@H]1C(=O)O)n2C,-7,16,0,-8,-17
Cc1ccc(S(=O)(=O)NC(=O)c2ccc(-c3ccc(-c4ccccc4)cc3)o2)c(C)c1,1,11,-1,82*,13
O=C1c2c(Br)c(Br)c(Br)c(Br)c2C(=O)N1c1ccccn1,-11,33,1,84*,-112
COc1ccc(NC(=O)Cn2ncc(Cl)c(Cl)c2=O)cc1S(=O)(=O)N1CCOCC1,-15,/,0,51,-32
CC1CN(C(=O)CCC(=O)NCc2ccccc2)c2ccccc2O1 (stereo not drawn),2,-2,0,7,7
O=C(CCS(=O)(=O)c1ccc(Br)cc1)N1CCCCCC1,-6,-7,1,-26,-18
SMILES,Beta cell apopt,Mdm2-MdmX inh,Bfl-1 A1 inh,CSC inhib,aSyn UTR inh
O=C(COC(=O)/C=C/c1cccc(F)c1)NC(=O)NCc1ccccc1,-2,-1,0,-19,/
O=c1nccc(N/N=C/c2ccccc2)[nH]1,-2,-13,-11,2,-49
Cc1ccc(-c2cc(-c3ccc(F)cc3)nc(N)c2C#N)o1,-4,-10,0,31,63*
COCc1ccc(CN2CCCC(C(=O)Nc3ccc(-c4cscn4)cc3)C2)o1 (stereo not drawn),3,8,1,-4,-1
COc1ccc(-n2c(CNc3ccc(C)cc3)nnc2SCC(=O)Nc2nc(-c3ccccc3)cs2)cc1,86*,34,0,3,-50
Cc1cc(N/N=C/c2ccccc2O)c2ccccc2n1,42,21,0,22,-113
Cc1cc(C)c2nc(NCCCNC(=S)NCCCN(C)C)c(C#N)cc2c1,2,22,1,13,96*
CC1CCC(NC(=O)CSc2nncs2)CC1 (stereo not drawn),-4,1,0,-7,-9
c1ccc(C[n+]2c(-c3ccccc3)csc2Nc2ccccc2)cc1,11,-15,-1,83*,-40
c1ccc(-n2nnc3c(N4CCOCC4)ncnc32)cc1,5,9,-7,4,75*
CCCCCCNC(=O)N1C/C=C\C(c2ccc(OC)cc2)N(Cc2ccc(F)cc2)C(=O)C1 (stereo not drawn),-10,0,0,-11,6
Cc1ccc(SC[C@H](C)CN2CC[C@H](C(C)(C)C)CCC2=O)cc1,1,-13,1,76*,-9
Cc1cccc(-n2ncc3c2CCCC3NC(=O)Cn2cccn2)c1C (stereo not drawn),0,-7,0,34,-11
CCOC(=O)c1c(NC(=O)Nc2ccc(Cl)cc2)sc(C)c1C,-13,38,-1,-11,-16
Cc1nnc(N/N=C/c2cc([N+](=O)[O-])c(N3CCC(C)CC3)cc2N2CCC(C)CC2)n1N,115*,16,-1,19,-19
CCOc1ccccc1NC(=O)Cn1nnc(C(=O)NCc2ccco2)c1N,7,42,1,-2,85*
O=C(N/N=C\c1ccc(O)c([N+](=O)[O-])c1)C1COc2ccccc2O1 (stereo not drawn),-1,9,0,-7,4
CCOc1cc(NC(=O)c2ccccn2)c(OCC)cc1NC(=O)c1ccccc1,-1,25,0,?,1
CCCc1c(C(=O)NNc2cccc(Cl)c2)cnn1-c1ccccc1,-5,-3,1,80*,-2
CCCCc1ccc(/C(C)=N/Nc2cc(N3CCOCC3)nc(C)n2)cc1,13,13,0,80*,-6
O=C(COc1coc(CN2CCCc3ccccc32)cc1=O)Nc1ccccc1,4,20,1,-8,-29
Cc1cccnc1CN1CCN(C(=O)c2cc(COc3ccc4ncccc4c3)on2)CC1,100*,38,0,12,3
CC(NC(=O)COC(=O)CN1C(=O)c2ccccc2C1=O)c1ccccc1 (stereo not drawn),-3,-13,0,3,/
CC1Cc2ccccc2N1C(=O)COC(=O)Cc1ccc(F)cc1 (stereo not drawn),-1,-10,1,-1,15
Nc1c(C(=O)Nc2ccc3c(c2)OCCO3)nnn1Cc1ccccc1Cl,93*,-83,-1,6,-205
SMILES,Beta cell apopt,Mdm2-MdmX inh,Bfl-1 A1 inh,CSC inhib,aSyn UTR inh
COc1cccc(C2C(C(=O)c3cccs3)=C(O)C(=O)N2CCN2CCOCC2)c1OC (stereo not drawn),/,-1,/,/,7
COc1ccc2ccc(OCC(=O)NCC3CCCO3)cc2c1 (stereo not drawn),/,17,/,/,/
COc1ccc(NC(=O)C(=O)NCC(c2ccco2)N2CCc3ccccc32)cc1 (stereo not drawn),/,19,2,35,85*
CCCCCCSc1ccc(-c2nc3ccc(C)cn3c2NCc2ccccc2)cc1OC,40,49,1,69,-14
O=C(Nc1ccc(OCC(=O)N2CCC(Cc3ccccc3)CC2)cc1)c1ccco1,98*,21,0,44,16
CCOC(=O)c1sc(NC(=O)c2ccccc2)cc1C,11,-113,-7,28,-181
